# The entries come from a sample that favours hits as a whole.
# TDP1 cell noCPT – qHTS for Inhibitors of human tyrosyl-DNA phosphodiesterase 1 (TDP1): qHTS in cells in absence of CPT; DT40 Tdp1-/- hTDP1 cells, no CPT, ATP luminescence, 48 h; 420,000 compounds, 15% hits; Potency, µM (highest dose often 46.2 µM), without a hit: at the highest dose activity change, negative = growth inhibition, hits mostly inhibitors; further: potency means the concentration at half of the fitted maximal effect; nearly all actives have a fitted effect of over 55% in size
#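 Chicken DT40 Tdp1-/- cells stably complemented with human TDP1 were seeded at 400 cells/well with DMSO in place of 20 nM camptothecin. After compound pinning, cells grew at least 48 hr at 37 °C; viability read by CellTiter-Glo luminescence.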
# HT1080 IDH1KD tx – toxicity to HT-1080 IDH1 knockdown cells (counter line). HT-1080 IDH1 knockdown viability, ATP luminescence, 48 h. Potency, µM (series often up to 46.1 µM), for the others: at the highest dose activity, negative = toxicity, most hits filed as cytotoxic. 360,000 compounds, 2% hits;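 further: potency means the concentration at half of the fitted maximal effect; 0% = DMSO wells and -100% = cell-free medium wells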
#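 CellTiter-Glo luminescence after 48 h compound exposure at 37 degrees C of IDH1-knockdown HT-1080 cells in 5% FBS RPMI. %Activity scaled between DMSO wells and cell-free media wells, with curves fitted and assigned curve classes.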
# HT1080-NT tox – kills 2HG-producing HT-1080-NT fibrosarcoma cells. HT-1080-NT fibrosarcoma viability, CellTiter-Glo ATP luminescence, 48 h. 360,000 compounds, 1.6% hits. Potency, µM (series often up to 46.1 µM), inactives show top-dose activity, negative = less viability, most hits filed as cytotoxic;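 further: NT is the 2HG producing partner of a matched IDH1 knockdown line; potency means the concentration at half of the fitted maximal effect; 0% = DMSO-treated cells and -100% = media-only wells without cells; nearly all actives have a fitted effect of over 55% in size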
#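 HT-1080-NT fibrosarcoma cells (2HG-overproducing), 750 cells/well in RPMI with 5% FBS, dosed after 2 h and incubated 48 h at 37C. CellTiter-Glo luminescence normalized to DMSO and no-cell wells; concentration-response curves fitted and classed.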
# IL1B secr inh – inflammasome signaling inhibition, IL-1 beta readout. THP-1 LPS/ATP IL-1B secretion, AlphaLISA, 16 h; hits give low values. activity change, % at 57.5 µM. 360,000 compounds, 4.7% hits; in the data active means activity change below about -50%; inconclusive means mostly about -30% to -49%
#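 Secreted IL-1B measured by AlphaLISA bead assay after 16 h compound exposure of THP-1 cells; compounds (final up to 57.5 uM) added 1 h before LPS (250 ng/mL) and ATP (1.25 mM) stimulation; lower signal means less secretion.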
# TDP1 cell CPT – growth inhibition of DT40 Tdp1-/-;hTDP1 cells with camptothecin (screen for TDP1 inhibitors); chicken DT40 Tdp1-/-;hTDP1 cells + 20 nM CPT, ATP luminescence, 48 h; Potency, µM (highest dose often 46.2 µM), for the others: top-dose activity change, negative = growth inhibition, most hits filed as inhibitors; 420,000 compounds, 12% hits; further: potency means the concentration at half of the fitted maximal effect; nearly all actives have a fitted effect of over 55% in size
#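 Chicken DT40 Tdp1-/- cells stably complemented with human TDP1 were seeded at 400 cells/well in medium containing 20 nM camptothecin, exposed to pin-transferred compounds, and grown at 37 °C for at least 48 hr. Viability was read as ATP luminescence.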
# ALOX12 inh – ALOX12 (human) lipoxygenase inhibition; Potency, µM (series often up to 108 µM), for the others: at the top dose activity change, negative = inhibition, actives largely listed as inhibitors; purified 12hLO, xylenol orange hydroperoxide absorbance; P18054; 580,000 compounds, 1.1% hits; AID 1671190; further: potency means the concentration at half of the fitted maximal effect
# Target sequence (P18054 whole entry, looked up): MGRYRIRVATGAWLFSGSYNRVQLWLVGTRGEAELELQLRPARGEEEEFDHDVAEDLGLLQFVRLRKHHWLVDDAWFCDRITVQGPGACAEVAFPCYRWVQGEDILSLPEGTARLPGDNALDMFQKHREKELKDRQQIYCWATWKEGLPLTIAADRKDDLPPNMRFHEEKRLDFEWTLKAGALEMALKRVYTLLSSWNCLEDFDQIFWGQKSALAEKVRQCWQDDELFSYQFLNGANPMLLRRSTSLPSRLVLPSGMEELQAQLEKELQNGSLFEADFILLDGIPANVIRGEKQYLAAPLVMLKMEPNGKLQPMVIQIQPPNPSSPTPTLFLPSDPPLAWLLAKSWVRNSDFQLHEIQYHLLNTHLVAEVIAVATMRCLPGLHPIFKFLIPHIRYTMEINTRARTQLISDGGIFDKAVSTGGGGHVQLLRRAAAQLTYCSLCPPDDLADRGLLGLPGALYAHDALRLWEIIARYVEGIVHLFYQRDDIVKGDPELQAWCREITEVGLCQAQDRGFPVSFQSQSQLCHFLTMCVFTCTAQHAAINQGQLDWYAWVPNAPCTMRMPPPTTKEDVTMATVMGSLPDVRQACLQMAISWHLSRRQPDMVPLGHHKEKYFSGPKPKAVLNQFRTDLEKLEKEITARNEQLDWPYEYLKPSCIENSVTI
#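 Purified human 12hLO (150 nM final) in 25 mM Hepes, 0.01% Triton X-100, pH 7.0 was preincubated 15 min at room temperature with compound. Then 40 uM arachidonic acid was added, 30 min. Hydroperoxide was read by Fe-XO absorbance ratio 573/405 nm.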
# The depositor's hits bear a star; i = inactive; ? = inconclusive; . = no result shown; ! = not active in a repeat; [ ] = remark or other dose. Unless noted, the call rests on the fitted dose curve; in most records, active means well fitted curve in the direction sought with a large enough effect; inconclusive means small, poorly fitted or top-dose-only effect, or another doubt; inactive means no such curve, though single readings can be large; an effect the other way counts as inactive or inconclusive. Unless noted, on the % scale 0 is the no-effect control and ±100 the full control effect.
SMILES,TDP1 cell noCPT,HT1080 IDH1KD tx,HT1080-NT tox,IL1B secr inh,TDP1 cell CPT,ALOX12 inh
CC(C)(C)c1ccc(C(=O)O/N=C(\N)c2ccccc2)cc1,13µM*,2%,1%,7,?,1%
O=[N+]([O-])c1ccc(N/N=C/c2c[nH]c3ccccc23)cc1,16µM*,?,-25%,-90*,?,?
O=S(=O)(NCC1CCN(c2ccc(S(=O)(=O)N3CCOCC3)cc2)CC1)c1ccc(F)cc1,21µM*,-17%,-22%,-5,23µM*,?
COCc1cccc(-c2csc(C(C)(O)c3cccc(OC)c3)n2)c1 (stereo not given),?,?,?,4,13µM*,?
Cc1ccc(N(C(=O)c2csnn2)C(C(=O)NC2CCCCC2)c2cccnc2)c(C)c1 (stereo not given),-15%,9%,11%,5,2%,-8%
CCOc1ccc(S(=O)(=O)N2CCN(c3ccccc3)CC2)cc1C(N)=O,-4%,.,.,.,3%,-8%
CCCc1cc(=O)[nH]c(SCc2nc(-c3ccc(C)cc3)no2)n1,-18%,.,.,.,-18%,-22%
CCCc1cc(=O)n2[nH]cc(-c3ccc(Cl)cc3)c2n1,5.8µM*,?,?,53,5.8µM*,0%
Cc1ccc(NC(=O)Cn2c(=O)ccc3cc(S(=O)(=O)N4CCC(C)CC4)ccc32)cc1C,-60%,.,.,.,?,-25%
CCOc1ccc(CNc2nc3ccccc3n2CCN2CCOCC2)cc1,21µM*,1%,1%,19,?,-17%
O=C(CSC1CCCCC1)c1ccc(O)cc1O,.,.,.,.,.,45µM*
O=C(Cc1ccccc1)Nc1ccc(Cl)cn1,7%,-5%,-1%,?,4%,i
C#CC[N+]1(CC#Cc2ccc(C)cc2)CCCCC1,3.3µM*,-19%,?,15,2.3µM*,-13%
C=C(C)COc1ccc2c(=O)c(Oc3ccc(C(=O)OCC)cc3)c(C)oc2c1,.,.,.,.,.,39%
Cc1ccccc1Nc1c(-c2cccnc2)nc2cccc(C)n12,21µM*,0%,-12%,3,?,?
CCOC(=O)N1CCN(C(=O)C2CCCN(S(=O)(=O)c3ccc(F)cc3)C2)CC1 (stereo not given),-21%,2%,29%,-10,?,6%
CCOC(=O)c1cc(NC(=O)N2CCCCC2)c(C)nc1C,-12%,1%,-3%,-2,-25%,25%[57.4 µM]
Cc1cc(C)n2c(Br)c(CSc3nc4ccccc4s3)nc2n1,18µM*,-1%,1%,-5,-26%,-19%
NCCCn1c(C(=O)c2cc(Cl)c(N)c(Cl)c2)c2ccc(C(F)(F)F)cc2[n+]1[O-],18µM*,-16%,-6%,?,?,?
COC(=O)[C@H]1C[C@H](OC(=O)Nc2cccs2)[C@@]2(O)CN(S(=O)(=O)c3ccc(C)cc3)CC2[C@H]1C(=O)OC (stereo not given in full),?,5%,-7%,-56*,?,?
CCN1CCN(CCCNC(=O)c2ccc3c(c2)NC(=O)c2ccccc2S3)CC1,?,-6%,-14%,13,-25%,-26%
COc1ccc(C(OC(=O)c2cccs2)C(=O)NCC2CCCO2)cc1 (stereo not given),-2%,5%,13%,-59*,3.7µM*,4%
O=S(=O)(N/N=C1\CC(c2ccccc2)Oc2ccccc21)c1ccccc1 (stereo not given),-13%,-11%,-9%,-27,-13%,-21%
C=CCN(C(=O)Cc1nn(C)c(=O)c2ccccc12)c1nc2c(s1)CCCC2,.,.,.,.,.,-45%
CCc1nc(-c2c3n(c(=O)n(Cc4cccc(C(=O)OC)c4)c2=O)CCCC3)no1,.,.,.,.,.,7%
SMILES,TDP1 cell noCPT,HT1080 IDH1KD tx,HT1080-NT tox,IL1B secr inh,TDP1 cell CPT,ALOX12 inh
CN(CC(=O)Nc1ccc(OC(F)(F)F)cc1)S(=O)(=O)c1ccc2c(c1)CCC(=O)N2,12µM*,.,.,.,?,-1%
FC(F)(F)c1cccc(CN2CCC(c3cc(-c4cccs4)n[nH]3)CC2)c1,21µM*,5.2µM*,7.3µM*,-217*,8.2µM*,?
CN1C(=O)C2(CCN(C(=O)CCN3CCCCCC3=O)CC2)c2ccccc21,.,.,.,.,.,12%
Clc1cccc(-n2ncc3c(N4CCN(Cc5ccccc5)CC4)ncnc32)c1,?,.,.,.,23µM*,?
COc1ccccc1N1CCCc2ncc(C(=O)NCc3cccc(Cl)c3)cc21,.,.,.,.,.,24%[176 µM]
COc1cc(C(=O)Nc2nc(-c3ccc(F)cc3)cs2)ccc1OCC(=O)N1CCOCC1,12µM*,-3%,-19%,?,18µM*,-13%
O=C(c1ccncc1)N1N=C(C2CC2)CC1(O)C(F)(F)F (stereo not given),5.2µM*,12%,3%,5,3.7µM*,-7%
Cc1ccc(-c2cc(C(=O)NCc3ccncc3)c3ccccc3n2)c(C)c1,.,.,.,.,.,25%
Cc1ccc(-n2[nH]c(C)c(/C=N/Nc3ccc([N+](=O)[O-])cc3[N+](=O)[O-])c2=O)cc1C,21µM*,21µM*,?,-15,?,-15%
NC(=O)Cc1c[nH]c2ncc(-c3ccc4c(c3)OCO4)cc12,.,.,.,.,.,-1%[176 µM]
COCc1nc(C2CCN(C(=O)c3cccn3C)C2)no1 (stereo not given),.,.,.,.,.,39%
Nn1c(-c2ccccc2)cc(-c2ccccc2)cc1=O,-12%,0%,1%,-7,-17%,1%
CCOC(=O)[C@@H]1[C@H]2COc3cc(OC)ccc3[C@H]2N2C(=O)N(c3ccc(OC)cc3)C(=O)[C@]12C,?,6%,0%,-2,?,16%
Fc1ccc(-c2nnc(CN3CCN(c4ncc(C(F)(F)F)cc4Cl)CC3)o2)cc1,15µM*,?,-20%,-17,13µM*,0%
COc1cc(C(=O)OCC(=O)c2cc(C)n(C)c2C)cc(OC)c1OC,16µM*,?,?,33,26µM*,0%
CCCCN(C)C(=O)C1CCN(C/C(C)=C/c2ccccc2)CC1,-29%,-5%,-5%,0,-10%,?
CCCCN(C)c1c(C)nc2ccc(C(=O)NCc3ccc(OC)cc3)cn12,13µM*,-18%,?,?,13µM*,-29%

# Source: PubChem (National Center for Advancing Translational Sciences (NCATS))
